# Measurements: the supplement of paper PMC8975748
# Structures can show the parent of a compound that is named as a salt. ± gives the standard deviation of the averaged measurements.
# Experiments:
# [1] = tested on: Saccharomyces cerevisiae BY4741 SeMeCo community; test: z-score of prototroph abundance vs DMSO median; higher = larger share of this subpopulation than in DMSO controls; conditions: 10 µM; 24 h; SM minimal medium; subpopulation (auxotrophy): Prototroph
# How it was run: (§1)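 A Saccharomyces cerevisiae BY4741 community carried four plasmids, each restoring one auxotrophy and encoding a distinct fluorescent protein. It was pre-grown overnight to OD600 1.0, diluted to 0.3, and 70 µl was added to 384-well plates acoustically predosed with library drugs (10 µM final), then grown 24 h in minimal SM medium. Cells were paraformaldehyde-fixed and imaged by automated confocal microscopy, with single-auxotroph fluorescent strains setting thresholds and autofluorescence correction. Each subpopulation's abundance was scored as a z-score against the vehicle-well median.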
# [2] = tested on: Saccharomyces cerevisiae BY4741 SeMeCo community; test: z-score of subpopulation abundance vs DMSO median, subpopulation auxotrophic for M; higher = larger share of this subpopulation than in DMSO controls; conditions: 10 µM; 24 h; SM minimal medium; subpopulation (auxotrophy): M
# How it was run: as §1
# [3] = tested on: Saccharomyces cerevisiae BY4741 SeMeCo community; test: z-score of subpopulation abundance vs DMSO median, subpopulation auxotrophic for L; higher = larger share of this subpopulation than in DMSO controls; conditions: 10 µM; 24 h; SM minimal medium; subpopulation (auxotrophy): L
# How it was run: as §1
# [4] = tested on: Saccharomyces cerevisiae BY4741 SeMeCo community; test: z-score of subpopulation abundance vs DMSO median, subpopulation auxotrophic for U; higher = larger share of this subpopulation than in DMSO controls; conditions: 10 µM; 24 h; SM minimal medium; subpopulation (auxotrophy): U
# How it was run: as §1
# [5] = tested on: Saccharomyces cerevisiae BY4741 SeMeCo community; test: z-score of subpopulation abundance vs DMSO median, subpopulation auxotrophic for H; higher = larger share of this subpopulation than in DMSO controls; conditions: 10 µM; 24 h; SM minimal medium; subpopulation (auxotrophy): H
# How it was run: as §1
# [6] = tested on: Saccharomyces cerevisiae BY4741 SeMeCo community; test: z-score of subpopulation abundance vs DMSO median, subpopulation auxotrophic for LU; higher = larger share of this subpopulation than in DMSO controls; conditions: 10 µM; 24 h; SM minimal medium; subpopulation (auxotrophy): LU
# How it was run: as §1
# [7] = tested on: Saccharomyces cerevisiae BY4741 SeMeCo community; test: z-score of subpopulation abundance vs DMSO median, subpopulation auxotrophic for LM; higher = larger share of this subpopulation than in DMSO controls; conditions: 10 µM; 24 h; SM minimal medium; subpopulation (auxotrophy): LM
# How it was run: as §1
# [8] = tested on: Saccharomyces cerevisiae BY4741 SeMeCo community; test: z-score of subpopulation abundance vs DMSO median, subpopulation auxotrophic for HM; higher = larger share of this subpopulation than in DMSO controls; conditions: 10 µM; 24 h; SM minimal medium; subpopulation (auxotrophy): HM
# How it was run: as §1
# [9] = tested on: Saccharomyces cerevisiae BY4741 SeMeCo community; test: z-score of subpopulation abundance vs DMSO median, subpopulation auxotrophic for HU; higher = larger share of this subpopulation than in DMSO controls; conditions: 10 µM; 24 h; SM minimal medium; subpopulation (auxotrophy): HU
# How it was run: as §1
# [10] = tested on: Saccharomyces cerevisiae BY4741 SeMeCo community; test: z-score of subpopulation abundance vs DMSO median, subpopulation auxotrophic for UM; higher = larger share of this subpopulation than in DMSO controls; conditions: 10 µM; 24 h; SM minimal medium; subpopulation (auxotrophy): UM
# How it was run: as §1
# [11] = tested on: Saccharomyces cerevisiae BY4741 SeMeCo community; test: z-score of subpopulation abundance vs DMSO median, subpopulation auxotrophic for HL; higher = larger share of this subpopulation than in DMSO controls; conditions: 10 µM; 24 h; SM minimal medium; subpopulation (auxotrophy): HL
# How it was run: as §1
# [12] = tested on: Saccharomyces cerevisiae BY4741 SeMeCo community; test: z-score of subpopulation abundance vs DMSO median, subpopulation auxotrophic for HLU; higher = larger share of this subpopulation than in DMSO controls; conditions: 10 µM; 24 h; SM minimal medium; subpopulation (auxotrophy): HLU
# How it was run: as §1
# [13] = tested on: Saccharomyces cerevisiae BY4741 SeMeCo community; test: z-score of subpopulation abundance vs DMSO median, subpopulation auxotrophic for HUM; higher = larger share of this subpopulation than in DMSO controls; conditions: 10 µM; 24 h; SM minimal medium; subpopulation (auxotrophy): HUM
# How it was run: as §1
# [14] = tested on: Saccharomyces cerevisiae BY4741 SeMeCo community; test: z-score of subpopulation abundance vs DMSO median, subpopulation auxotrophic for LUM; higher = larger share of this subpopulation than in DMSO controls; conditions: 10 µM; 24 h; SM minimal medium; subpopulation (auxotrophy): LUM
# How it was run: as §1
# [15] = tested on: Saccharomyces cerevisiae BY4741 SeMeCo community; test: z-score of subpopulation abundance vs DMSO median, subpopulation auxotrophic for HLUM; higher = larger share of this subpopulation than in DMSO controls; conditions: 10 µM; 24 h; SM minimal medium; subpopulation (auxotrophy): HLUM
# How it was run: as §1
# [16] = tested on: Saccharomyces cerevisiae BY4741 SeMeCo community; test: mean cell size (pixel area) (pixels); higher = larger cells; conditions: 10 µM; 24 h; SM minimal medium
# How it was run: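 Mean cell pixel area per well was determined by automated confocal microscopy with Harmony analysis of paraformaldehyde-fixed cells. The cells, a Saccharomyces cerevisiae BY4741 community of four plasmids that each complement one auxotrophy and carry a fluorescent marker, were incubated for 24 h with drug at a final 10 µM in SM medium in 384-well plates. Numbers are averaged over 3 replicates. Same SeMeCo high-content imaging drug screen: Selleck FDA-approved drugs at 10 µM, 24 h in SM medium, 384-well plates, 3 replicates.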
# [17] = tested on: Saccharomyces cerevisiae BY4741 SeMeCo community; test: z-score of subpopulation abundance vs DMSO median, subpopulation auxotrophic for HLM; higher = larger share of this subpopulation than in DMSO controls; conditions: 10 µM; 24 h; SM minimal medium; subpopulation (auxotrophy): HLM
# How it was run: as §1
Structure (SMILES),z-score of prototroph abundance [1],z-score of subpopulation abundance [2],z-score of subpopulation abundance [3],z-score of subpopulation abundance [4],z-score of subpopulation abundance [5],z-score of subpopulation abundance [6],z-score of subpopulation abundance [7],z-score of subpopulation abundance [8],z-score of subpopulation abundance [9],z-score of subpopulation abundance [10],z-score of subpopulation abundance [11],z-score of subpopulation abundance [12],z-score of subpopulation abundance [13],z-score of subpopulation abundance [14],z-score of subpopulation abundance [15],mean cell size [16],z-score of subpopulation abundance [17]
COC(=O)C1=C(C)NC(C)=C(C(=O)OCCN2CCN(C(c3ccccc3)c3ccccc3)CC2)C1c1cccc([N+](=O)[O-])c1 (stereo not drawn) [Manidipine 2HCl],-1.31,2.89,0.47,-1.31,1.78,-0.77,2.4,2.87,0.05,-0.8,2.26,0.54,1.21,0.89,0.77,,
CC[C@@H]([C@H](C)O)n1ncn(-c2ccc(N3CCN(c4ccc(OC[C@@H]5CO[C@@](Cn6cncn6)(c6ccc(F)cc6F)C5)cc4)CC3)cc2)c1=O [Posaconazole],-11.6,-1.66,-0.49,0.25,16.6,3.33,,,,10.8,10.8,14.4,11.8,7.85,12.3,12.34 ± 0.068,
CN[C@H]1CC[C@@H](c2ccc(Cl)c(Cl)c2)c2ccccc21 [Sertraline HCl],1.15,0.18,-0.29,-0.41,-1.14,-0.7,-0.97,-0.87,-1.26,-0.56,-0.5,-0.32,-0.4,-1.09,-0.97,,
CN(C)CCCN1c2ccccc2CCc2ccc(Cl)cc21 [Clomipramine HCl],-0.93,0.54,-0.45,1.4,-0.49,0.32,,0.1,,0.93,-0.45,-0.16,1.2,1.56,,12.55 ± 0.052,
Nc1ccc(S(=O)(=O)Nc2nccs2)cc1 [Sulfathiazole],0.17,-0.25,-0.12,,-1.09,0.15,,-0.53,-0.39,1.04,-0.09,0.27,,,-0.19,12.4 ± 0.21,
O=c1[nH]c(=O)n([C@H]2C[C@H](O)[C@@H](CO)O2)cc1/C=C/Br [Brivudine],0.4,0.48,-2.11,,-2.5,-0.22,-1.47,-0.22,-0.94,0.16,,-0.95,,-0.74,-1.13,12.41 ± 0.042,
CO/N=C(\C(=O)N[C@@H]1C(=O)N2C(C(=O)O)=C(CSc3nnnn3C)CS[C@H]12)c1csc(N)n1 [Cefmenoxime hydrochloride],-0.33,0.36,,-0.34,,0.37,0.27,0.28,-0.46,0.4,-0.51,-0.51,-0.02,-0.46,-0.52,,-0.86
CC[C@H]1OC(=O)[C@H](C)[C@@H](O[C@H]2C[C@@](C)(OC)[C@@H](O)[C@H](C)O2)[C@H](C)[C@@H](O[C@@H]2O[C@H](C)C[C@H](N(C)C)[C@H]2O)[C@](C)(O)C[C@@H](C)C(=O)[C@H](C)[C@@H](O)[C@]1(C)O [Erythromycin],,0.24,,,1,0.03,1.38,0.91,-0.18,-0.8,,1,-0.16,1.19,0.28,12.3 ± 0.15,0.66
C[C@@H](c1nc(-c2ccc(C#N)cc2)cs1)[C@](O)(Cn1cncn1)c1cc(F)ccc1F [Isavuconazole],,-1.83,,-1.5,15.6,0.81,1.61,8.09,8.91,13.4,9.84,6.83,10.4,,13.5,11.95 ± 0.079,15.5
Cc1cccc(C)c1NC(=O)C1CCCCN1C (stereo not drawn) [Mepivacaine],-0.01,0.42,,0.11,-1.62,-0.35,0.4,-0.49,-0.53,0.24,-0.24,0.12,-0.62,0.08,-0.41,,-0.7
O=C(C1CCCCC1)N1CC(=O)N2CCc3ccccc3C2C1 (stereo not drawn) [Praziquantel],-0.09,0.19,,0.5,-0.1,0.75,0.34,-0.5,,0.1,-0.41,0.47,-0.37,0.43,0.11,12.39 ± 0.1,-1.06
CO[C@H]1C[C@@H]2CC[C@@H](C)[C@@](O)(O2)C(=O)C(=O)N2CCCC[C@H]2C(=O)O[C@H]([C@H](C)C[C@@H]2CC[C@H](n3cnnn3)[C@H](OC)C2)CC(=O)[C@H](C)/C=C(\C)[C@@H](O)[C@@H](OC)C(=O)[C@H](C)C[C@H](C)/C=C/C=C/C=C/1C [Zotarolimus(ABT-578)],-17.5,-0.02,,3.68,14.4,3.23,2.28,23.2,,7.28,15.7,18.8,22.3,,31.4,13.94 ± 0.041,18.4
OC(Cn1cncn1)(Cn1cncn1)c1ccc(F)cc1F [Fluconazole],2.13,-1.85,,,,-1.41,-0.76,-1.78,-1.49,-0.52,-1.18,-1.51,-1.16,-0.64,-1.38,11.98 ± 0.059,-1.07
Cc1cccc(C#Cc2ccccc2)n1,0.53,-0.25,,,0.06,0.12,-0.31,-0.61,-0.18,,-0.06,-0.17,-0.32,-0.34,-0.82,,-0.43
CCC(=O)NS(=O)(=O)c1ccc(-c2c(-c3ccccc3)noc2C)cc1 [Parecoxib Sodium],,0.75,,0.97,0.01,0.31,1,1.65,0.55,0.8,1.38,0.91,1.38,1.18,0.78,12.39 ± 0.068,0.26
